Records with an inconclusive call do not appear. The source made the active and inactive calls. Calls come from the whole dose curve; as a rule, active = well fitted inhibition curve with a large enough effect; inconclusive = small, poorly fitted or top-dose-only effect; inactive = flat fitted curve, though single readings scatter.
Tested on: AA1029
Assay: qHTS profiling for inhibitors of Plasmodium falciparum proliferation (AID 504749); note: nearly all actives have a fitted effect of over 60% in size;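 for activity, negative = inhibition: 0% = DMSO vehicle and full inhibition = artemisinin control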
Conditions: P. falciparum in erythrocytes, SYBR Green DNA, 72 h; series mostly up to 28.7 µM; activity, negative = inhibition: at the top concentration
How it was run: (§1)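 P. falciparum-infected erythrocytes (0.3% parasitemia, 2.5% hematocrit) incubated with compound 72 h at 37 C, 5% CO2. Parasite DNA detected by SYBR Green after lysis, overnight at room temperature; normalised to 0.29 uM artemisinin and DMSO.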
Potency is the fitted concentration of half-maximal effect.

Compound | activity, negative = inhibition | Potency
Cc1cc(C(C#N)c2ccc(Cl)cc2)c(Cl)cc1NC(=O)c1cc(I)cc(I)c1O (configuration not stated) | 0.793% (inactive) | –
CC1=C(CC(=O)O)c2cc(F)ccc2/C1=C\c1ccc(S(C)=O)cc1 (configuration not stated) | -7.58% (inactive) | –
CSc1ccc2c(c1)N(CCC1CCCCN1C)c1ccccc1S2 (configuration not stated) | – | 10 µM (active)
Nc1ccc(S(=O)(=O)Nc2nccs2)cc1 | 1.78% (inactive) | –
[Cl][In]([Cl])[Cl] | -13.5% (inactive) | –
Cc1ccc2nc(N)[nH]c(=O)c2c1Sc1ccncc1 | – | 11.2 µM (active)
CCOC(=O)c1ccc(O)cc1 | 2.06% (inactive) | –
COCCOC(=O)C1=C(C)NC(C)=C(C(=O)OC/C=C/c2ccccc2)C1c1cccc([N+](=O)[O-])c1 (configuration not stated) | – | 8.91 µM (active)
O=S(=O)(O)c1cc(I)c(O)c2ncccc12 | 6.19% (inactive) | –
Cc1ccc(C(C)C)cc2c(C)ccc1-2 | -11.5% (inactive) | –
COC(=O)C1=C(C)NC(C)=C(C(=O)OC)C1c1ccccc1[N+](=O)[O-] | -6.55% (inactive) | –
CC(C)(C)NCC(O)COc1ccc(NC(=O)NC2CCCCC2)cc1 (configuration not stated) | -12% (inactive) | –
CCCCOC(=O)c1ccc(O)cc1 | 3.31% (inactive) | –
OCc1cc(C(O)CNCCCCCCOCCCCc2ccccc2)ccc1O (configuration not stated) | -21.4% (inactive) | –
OCCN1CCN(CCCN2c3ccccc3Sc3ccc(Cl)cc32)CC1 | – | 3.55 µM (active)
CC[C@@]1(c2ccccc2)NC(=O)N(C)C1=O | 6.32% (inactive) | –
CCCCCCCCCCCCCCCC(=O)NCCO | 5.6% (inactive) | –
Cc1cc(N)c2ccccc2[n+]1CCCCCCCCCC[n+]1c(C)cc(N)c2ccccc21 | – | 0.316 µM (active)
O=C1NS(=O)(=O)c2ccccc21 | 1.57% (inactive) | –
CCCc1c(OCCCCc2nn[nH]n2)ccc(C(C)=O)c1O | -23.5% (inactive) | –
Cc1c(Cl)cccc1Nc1ccccc1C(=O)O | -2.68% (inactive) | –

Tested on: AS120
Assay: as above
Conditions: P. falciparum in erythrocytes, SYBR Green DNA, 72 h; series mostly up to 28.7 µM; activity, negative = inhibition: at the top concentration
How it was run: as §1

Compound | activity, negative = inhibition | Potency
Cc1cc(C(C#N)c2ccc(Cl)cc2)c(Cl)cc1NC(=O)c1cc(I)cc(I)c1O (configuration not stated) | -8.32% (inactive) | –
CC(C(O)c1ccc(O)cc1)N1CCC(Cc2ccccc2)CC1 (configuration not stated) | – | 8.91 µM (active)
CC1=C(CC(=O)O)c2cc(F)ccc2/C1=C\c1ccc(S(C)=O)cc1 (configuration not stated) | -7.48% (inactive) | –
CNC(=O)Oc1ccc2c(c1)[C@]1(C)CCN(C)[C@@H]1N2C | – | 2 µM (active)
CSc1ccc2c(c1)N(CCC1CCCCN1C)c1ccccc1S2 (configuration not stated) | – | 11.2 µM (active)
Nc1ccc(S(=O)(=O)Nc2nccs2)cc1 | 8.05% (inactive) | –
Cc1ccc2nc(N)[nH]c(=O)c2c1Sc1ccncc1 | – | 4.47 µM (active)
CC(C)(C)C(=O)C(Oc1ccc(Cl)cc1)n1ccnc1 (configuration not stated) | – | 10 µM (active)
CCOC(=O)c1ccc(O)cc1 | 5.15% (inactive) | –
COCCOC(=O)C1=C(C)NC(C)=C(C(=O)OC/C=C/c2ccccc2)C1c1cccc([N+](=O)[O-])c1 (configuration not stated) | – | 11.2 µM (active)
O=S(=O)(O)c1cc(I)c(O)c2ncccc12 | -4.6% (inactive) | –
NC1CCN(c2cccc(Cl)n2)CC1 | -15.5% (inactive) | –
Cc1ccc(C(C)C)cc2c(C)ccc1-2 | -10% (inactive) | –
COC(=O)C1=C(C)NC(C)=C(C(=O)OC)C1c1ccccc1[N+](=O)[O-] | -13.3% (inactive) | –
CC(C)(C)NCC(O)COc1ccc(NC(=O)NC2CCCCC2)cc1 (configuration not stated) | -4.71% (inactive) | –
CCCCOC(=O)c1ccc(O)cc1 | 1.85% (inactive) | –
OCc1cc(C(O)CNCCCCCCOCCCCc2ccccc2)ccc1O (configuration not stated) | -15.5% (inactive) | –
OCCN1CCN(CCCN2c3ccccc3Sc3ccc(Cl)cc32)CC1 | – | 3.98 µM (active)
CC[C@@]1(c2ccccc2)NC(=O)N(C)C1=O | 8.47% (inactive) | –
CCCCCCCCCCCCCCCC(=O)NCCO | 9.3% (inactive) | –
Cc1cc(N)c2ccccc2[n+]1CCCCCCCCCC[n+]1c(C)cc(N)c2ccccc21 | – | 7.94 µM (active)
O=C1NS(=O)(=O)c2ccccc21 | 2.43% (inactive) | –
CNCCCC1c2ccccc2C=Cc2ccccc21 | -29.9% [at 12.8 µM] (inactive) | –
CCCc1c(OCCCCc2nn[nH]n2)ccc(C(C)=O)c1O | -18% (inactive) | –
CCOC(CN1CCN(CC(C)C(=O)c2ccccc2)CC1)c1ccccc1 (configuration not stated) | -24.8% (inactive) | –
Cc1c(Cl)cccc1Nc1ccccc1C(=O)O | -1.34% (inactive) | –

— PubChem BioAssay (NCATS)
